From PubChem BioAssay (NCI)
About 83,000 compounds went through this panel and 20% of them were active in at least one assay; those are over-represented in the sample as a whole.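 Each cell line was grown in a 96-well plate and treated with one concentration of compound for 48 hours. Values below 10 were considered active.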 The source made the active and inactive calls.

How the values were obtained:
Experiment in all cases: NCI-60 one-dose screen, 48 h (100 = growth as untreated, 0 = no growth, -100 = all killed)
Conditions in all cases: 10 µM
[1] = test system: T-47D breast
[2] = test system: BT-549 breast
[3] = test system: MDA-MB-435 melanoma
[4] = test system: SW-620 colon
[5] = test system: MCF7 breast
[6] = test system: HCT-116 colon
[7] = test system: HCC-2998 colon
[8] = test system: KM12 colon

Measured: growth

C=CCn1ccc(=O)nc1SC
inactive: [1] 97.2% | [2] 105% | [3] 108% | [4] 103% | [5] 100% | [6] 112% | [7] 103% | [8] 104%

COc1ccc(-c2cc(/C=C3\C(=O)Nc4cc(Cl)ccc43)[nH]n2)cc1
inactive: [1] 47.8% | [2] 63.5% | [4] 19.9% | [5] 11.7% | [6] 26.2% | [7] 56.7% | [8] 19.2%
active: [3] -36.7%

CC(C)c1[nH]nc2c(NCc3ccc(-c4ccccn4)cc3)nc(SCCN(C)C)nc12
active: [1] -6.72% | [2] -43.1% | [3] 0.81% | [4] 9.8% | [5] 4.04% | [6] 9.24% | [7] -15.7% | [8] 8.47%

CC1(C)Cc2c(cn(Cc3ccccc3)c2-c2ccccc2)-c2oncc21
inactive: [1] 75.7% | [2] 108% | [3] 92.8% | [4] 95.7% | [5] 105% | [6] 88.2% | [7] 104% | [8] 105%

O=S(=O)(NC1c2ccccc2Oc2ccccc21)c1ccccc1
inactive: [1] 82.3% | [2] 91.6% | [3] 107% | [4] 97% | [5] 91.5% | [6] 84.9% | [7] 103% | [8] 104%

COc1ccc(CSc2nc3cc(OC)c(OC)cc3c(=O)n2-c2ccc(OC)cc2OC)cc1
inactive: [1] 75.6% | [2] 93.9% | [3] 62% | [4] 90.3% | [5] 83.1% | [6] 62.9% | [7] 101% | [8] 78.1%

CC(C)OP(=O)(O)c1ncc(-c2ccc(C(F)(F)F)cc2)c(NC2CCCCCC2)n1
inactive: [1] 41.7% | [2] 86.6% | [3] 62.7% | [4] 54.7% | [5] 51.1% | [6] 53.1% | [7] 89.8% | [8] 48%

C#C[C@]1(O)CC[C@H]2[C@@H]3CC[C@H]4CC(F)(F)CC[C@]4(C)[C@H]3CC[C@@]21C
inactive: [1] 64.7% | [2] 58.6% | [3] 84% | [4] 87.9% | [5] 88.9% | [6] 76.6% | [7] 112% | [8] 87.2%

CCN1CCN(c2nc(NNC(=O)c3cccc(OC)c3)nc(N3CCN(C(c4ccccc4)c4ccccc4)CC3)n2)CC1
active: [7] -16.4%
inactive: [1] 47.9% | [2] 63.3% | [3] 19.5% | [4] 69.5% | [5] 12.8% | [6] 26.7% | [8] 25.7%

COc1ccc(C2CC(c3ccc(-c4ccccc4)cc3)=NN2c2ccc(S(N)(=O)=O)cc2)cc1 (centres undefined)
inactive: [1] 52.5% | [2] 98.5% | [3] 76% | [4] 81.1% | [5] 58.6% | [6] 56.7% | [7] 58.2% | [8] 37.5%

CCCCCc1cc[n+](CC(=O)c2ccc(Cl)cc2)cc1
inactive: [1] 90.6% | [2] 86.6% | [3] 86.7% | [4] 83.2% | [5] 89.7% | [6] 59% | [7] 91% | [8] 73.4%

COc1ccc(-c2nnc(SC/C(=N\O)c3ccccc3)o2)cc1
inactive: [1] 91.8% | [2] 100% | [3] 106% | [4] 103% | [5] 104% | [6] 91.6% | [7] 94% | [8] 86.2%

CCCCOCCOCCOCc1cc2c(cc1Br)OCO2
inactive: [1] 88% | [2] 110% | [3] 108% | [4] 100% | [5] 90.2% | [6] 94.9% | [7] 108% | [8] 97.7%

O=NN(CCCl)C(=O)NCc1ccc(-c2ccc(CNC(=O)N(CCCl)N=O)cc2)cc1
inactive: [1] 101% | [2] 86.6% | [3] 91.3% | [4] 89.5% | [5] 96.1% | [6] 89.2% | [7] 101% | [8] 98.9%

CCCCN(CCCC)c1ccc(C(=NC(C)CCCN(CC)CC)c2ccc(N(C)C)cc2)cc1 (centres undefined)
active: [1] -55.8% | [2] -27.2% | [3] -87.5% | [4] -66.7% | [5] -80.9% | [6] -81.5% | [7] -59% | [8] -14.3%

CCCCCCCCCCSC(=N)N (tested in a mixture with another compound)
active: [7] -57.9%
inactive: [1] 28% | [2] 75% | [3] 79.6% | [4] 38.6% | [5] 36.6% | [6] 55.6% | [8] 45.3%

CCN(CC)CCn1c(=N)n(CC(O)c2ccc(Cl)c(Cl)c2)c2ccccc21 (centres undefined)
active: [3] 1.39%
inactive: [1] 66.5% | [2] 76.7% | [4] 93.5% | [5] 90% | [6] 77.7% | [7] 74.5% | [8] 84.4%

CCOC(=O)c1ccc(NC(=O)Nc2nncs2)cc1
inactive: [1] 49.3% | [2] 13.7% | [4] 18% | [5] 21.7% | [6] 12.6% | [7] 18.8% | [8] 12.4%
active: [3] -41.3%

N#C/C(=C\N1C(=O)/C(=C/c2cccc([N+](=O)[O-])c2)SC1=S)c1nc2ccccc2s1
inactive: [1] 54.7% | [2] 78.3% | [3] 76.2% | [4] 105% | [5] 70.9% | [6] 81.6% | [7] 100% | [8] 81.3%

O=C(COCc1c(-c2ccccc2)no[n+]1[O-])Nc1nc(-c2ccc(Cl)cc2)cs1
inactive: [1] 103% | [2] 102% | [3] 111% | [4] 101% | [5] 96.3% | [6] 104% | [7] 104% | [8] 101%

CCOC(=O)C(CCC1=NC(C)(C)CC(C)O1)C(=O)OCC (centres undefined)
inactive: [1] 102% | [2] 88.9% | [3] 104% | [4] 56.7% | [5] 72.8% | [6] 46% | [7] 98.8% | [8] 94.4%

FC(F)(F)c1ccc(-c2cnc(Cl)nc2NC2CCCCCC2)cc1
inactive: [1] 12.4% | [2] 52.5% | [3] 11% | [4] 21.5% | [5] 20.7% | [6] 16.5% | [7] 67.9% | [8] 16.5%

COc1ccc(-c2nnc(SCC(=O)c3ccccc3)o2)cc1
inactive: [1] 86.3% | [2] 74.9% | [3] 101% | [4] 102% | [5] 104% | [6] 78.9% | [7] 86.1% | [8] 98.3%

COc1ccc(Cn2cc3c(c2-c2ccccc2)CC(C)(C)c2cnoc2-3)cc1
inactive: [1] 30.7% | [2] 46.2% | [4] 13.6% | [5] 17.1% | [6] 22.9% | [7] 77.4% | [8] 29.1%
active: [3] -16.6%

Nc1ccccc1NC(=O)CCCCCCC(=O)Nc1ccc2c(c1)/C(=C/c1ccc[nH]1)C(=O)N2
inactive: [1] 37.9% | [2] 22% | [3] 37.8% | [4] 47.4% | [5] 15.9% | [6] 17% | [7] 70.2% | [8] 13.7%

Cc1ccc2nc(-c3ccc(OCC(=O)N=Nc4c(O)[nH]c5ccccc45)cc3)[nH]c2c1
inactive: [1] 38.4% | [2] 109% | [3] 64.3% | [7] 59.7%
active: [4] 6.51% | [5] -24.7% | [6] -20.5% | [8] 1.59%

COc1ccc(-c2nc(-c3ccccc3)c(-c3ccccc3)[nH]2)cc1OC1CCCC1
inactive: [1] 35.1% | [2] 81.9% | [3] 78.9% | [4] 82.6% | [5] 78.7% | [6] 73.6% | [7] 69.7% | [8] 43.5%

O=[N+]([O-])C1CC2C=CC1C2 (centres undefined)
inactive: [1] 93% | [2] 97.3% | [3] 92.7% | [4] 103% | [5] 92.1% | [6] 107% | [7] 102% | [8] 104%

COc1nc2c(c(=O)[nH]1)C(c1ccc(Oc3ccnc4cc(Cl)ccc34)c(OC)c1)C=C(c1cc(OC)c(OC)c(OC)c1)N2 (centres undefined)
inactive: [1] 89.8% | [2] 91.7% | [3] 111% | [4] 102% | [5] 102% | [6] 94% | [7] 97.6% | [8] 104%

O=CNc1c(Cl)cc2c(c1Cl)Cc1cc([N+](=O)[O-])ccc1-2
inactive: [1] 30.6% | [2] 95.8% | [4] 41.4% | [5] 15.3% | [7] 92.5% | [8] 25.6%
active: [3] 2.37% | [6] 6.23%

CCNC(=S)NN
active: [5] 5.44%
inactive: [1] 47.2% | [2] 117% | [3] 93.7% | [4] 83.2% | [6] 10.4% | [7] 94.7% | [8] 109%

Cc1ccc2c(c1)-c1cc(C)nn1-c1ccc(C#N)cc1O2
inactive: [1] 51.8% | [2] 78.5% | [4] 41% | [5] 42% | [6] 27.6% | [7] 90% | [8] 56.9%
active: [3] 8.67%

O=C1NN(c2ccccc2)C(c2cccnc2)=N/C1=C\c1cccnc1
inactive: [1] 96.7% | [2] 101% | [3] 92.4% | [4] 110% | [5] 92.1% | [6] 91.9% | [7] 99% | [8] 95%
